A short description of experiment [1]: qHTS assay to identify small molecule antagonists of the progesterone receptor (PR) signaling pathway - cell viability counter screen (AID 1346798). Further: series mostly up to about 92 µM; nearly all actives have a fitted effect of over 50% in size. The procedure, abridged:
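In the same plates used for the beta-lactamase readout, cell viability of compound- and R5020-treated PR-UAS-bla HEK293T cells (16 hr, 37C) was assessed by CellTiter-Glo luminescence.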
For orientation: qHTS replaces the single test concentration by a dilution series.

Experiment [2] in a line: qHTS assay to identify small molecule agonists of the progesterone receptor (PR) signaling pathway - cell viability counter screen (AID 1346799; calls by dose curve; further: nearly all actives have a fitted effect of over 45% in size). The essentials: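 Multiplexed viability read: CellTiter-Glo luminescence, 30 min RT, following LiveBLAzer FRET measurement on PR-UAS-bla HEK293T cells exposed to compounds 16 hr.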
Experiment [3] in a line: qHTS assay to identify small molecule antagonists of the TGF-beta/Smad signaling pathway - cell viability counter screen (AID 1346824). Further: nearly all actives have a fitted effect of over 50% in size. The essentials: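 Cytotoxicity counter-screen run in the same wells as the beta-lactamase Smad reporter read: CellTiter-Glo luminescence after 30 min at room temperature. HEK 293T SBE-bla cells had 5 hr compound exposure at 37 C with TGF-beta1 (0.25 ng/mL stock).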

Experiment [4] in a line: qHTS assay to identify small molecule agonists of the TGF-beta/Smad signaling pathway - cell viability counter screen (AID 1346829). Further: top concentration of the series differs between compounds; nearly all actives have a fitted effect of over 45% in size. The procedure, abridged: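 Tox21 qHTS format: SBE-bla HEK 293T cells treated with DMSO-dissolved compounds for 5 hr; CellTiter-Glo luminescence after 30 min at room temperature.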
Experiment [5] is described as follows: qHTS assay to identify small molecule agonists of the TGF-beta/Smad signaling pathway (AID 1346859; active means well fitted activation curve with a large enough effect in the signal ratio in the repeat runs, not every such curve was filed as active; the % refers to the signal ratio; further: series mostly up to about 77 µM). The procedure, abridged:
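Screening used HEK 293T SBE-bla cells at 4,000/well. Test agents: 5 hr, 37 C. Detection: FRET substrate, 2 hr RT, then excitation 405 nm with emissions at 460 and 530 nm.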

Experiment [6] addresses Thyrotropin-releasing hormone receptor (Homo sapiens) (UniProt P34981). Kind of experiment: qHTS assay to identify small molecule agonists of the thyrotropin-releasing hormone receptor (TRHR) signaling pathway (AID 1346891; calls by dose curve; further: series mostly up to about 58 µM). The procedure, abridged:
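Readout was intracellular calcium fluorescence in TRHR-Hek293 cells. Cells were incubated 18 h, dye-loaded 2 h at 37 °C, and treated with compound in agonist mode.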

Experiment [7] in a line: Human pregnane X receptor (PXR) small molecule agonists, qHTS cell viability counter screen (AID 1346977). Further: nearly all actives have a fitted effect of over 50% in size. The essentials: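 In each well, the PXR reporter HepG2 line was checked for viability: CellTiter-Fluor reagent added 23hr post-dosing, fluorescence read after 1hr incubation at 37C.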
A short description of experiment [8]: Caspase-3/7 induction in HepG2 cells by small molecules, qHTS assay (AID 1346978). Further: nearly all actives have a fitted effect of over 15% in size. The procedure, abridged:
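Caspase-3/7 induction was measured by Caspase-Glo 3/7 luminescence (30 min, room temperature) after a 17 hr compound exposure of wild-type HepG2 cells seeded at 2,000 per well and pre-incubated 5 hr.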

A short description of experiment [9]: Caspase-3/7 induction in CHO-K1 cells by small molecules, qHTS cell viability counter screen (AID 1346979). Further: nearly all actives have a fitted effect of over 35% in size. The procedure, abridged:
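Following a 5hr settling period, CHO-K1 cells at 1,500 per well received DMSO-dissolved compounds. Cell viability was quantified 16hr later by CellTiter-Fluor fluorescence, measured after 1hr with reagent at 37C.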

A short description of experiment [10]: Caspase-3/7 induction in CHO-K1 cells by small molecules, qHTS assay (AID 1346980). Further: nearly all actives have a fitted effect of over 15% in size. The procedure, abridged:
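Luminescent Caspase-Glo 3/7 read (30min, room temperature) quantified apoptosis induction. Cells were wild-type CHO-K1, treated with compound for 17hr at 37 C and 5% CO2.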

Experiment [11] in a line: Caspase-3/7 induction in HepG2 cells by small molecules, qHTS cell viability counter screen (AID 1346981). Further: series mostly up to about 92 µM; nearly all actives have a fitted effect of over 30% in size. The procedure, abridged: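 In this quantitative HTS counter screen, compounds delivered in DMSO were left on unmodified HepG2 cells for 16 hr at 37 C. Viability was then determined fluorometrically with CellTiter-Fluor, in parallel with caspase-3/7 induction in the same wells.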

For experiment [12], the target named is Nuclear receptor subfamily 1 group I member 2 (Homo sapiens) (UniProt O75469). Put plainly: Human pregnane X receptor (PXR) small molecule agonists, qHTS assay (AID 1346982). Further: nearly all actives have a fitted effect of over 35% in size. Further: potency means the concentration at half of the fitted maximal effect. The procedure, abridged:
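Reporter HepG2 cells expressing PXR-Luc are cultured in charcoal-stripped FBS (5%), treated with compounds for 24 hr at 37 C, and assayed by ONE-Glo luminescence after 30 min at room temperature.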

For experiment [13], the target named is Cytochrome P450 2D6 (Homo sapiens) (UniProt P10635). Put plainly: Cytochrome P450 Family 2 Subfamily D Member 6 (CYP2D6) small molecule antagonists: luciferase reporter qHTS assay (AID 1671196). Further: series mostly up to about 120 µM; nearly all actives have a fitted effect of over 50% in size. The procedure, abridged: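 Test chemicals meet CYP2D6 plus proluciferin substrate (10 min, RT); NADPH regenerating solution then drives turnover for 1 h. Detection reagent halts the reaction; luminescence measured after 20 min.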
Cytochrome P450 2D6 (Homo sapiens), sequence (P10635 whole entry, looked up): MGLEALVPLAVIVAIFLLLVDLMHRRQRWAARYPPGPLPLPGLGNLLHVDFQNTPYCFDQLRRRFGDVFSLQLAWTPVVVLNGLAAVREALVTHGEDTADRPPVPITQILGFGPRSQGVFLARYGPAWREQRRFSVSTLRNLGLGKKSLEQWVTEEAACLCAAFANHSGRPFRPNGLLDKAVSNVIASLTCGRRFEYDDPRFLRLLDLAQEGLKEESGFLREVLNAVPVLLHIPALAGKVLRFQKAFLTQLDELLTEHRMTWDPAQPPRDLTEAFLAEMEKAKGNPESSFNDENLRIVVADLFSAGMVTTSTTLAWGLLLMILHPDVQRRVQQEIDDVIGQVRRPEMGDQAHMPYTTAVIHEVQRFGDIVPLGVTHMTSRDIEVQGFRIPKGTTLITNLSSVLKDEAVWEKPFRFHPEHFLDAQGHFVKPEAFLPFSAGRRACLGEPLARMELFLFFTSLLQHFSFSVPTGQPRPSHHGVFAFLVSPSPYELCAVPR
For orientation: In a reporter assay the amount or activity of a reporter protein is the signal.

Experiment [14] addresses Cytochrome P450 2C19 (Homo sapiens) (UniProt P33261). Kind of experiment: Cytochrome P450 Family 2 Subfamily C Member 19 (CYP2C19) small molecule antagonists: luciferase reporter qHTS assay (AID 1671197). Further: nearly all actives have a fitted effect of over 65% in size. Further: potency means the concentration at half of the fitted maximal effect. The essentials:
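Relative luminescence units recorded 20 min after the detection reagent stopped a 1 h, 37C CYP2C19 reaction on proluciferin substrate, which was started by NADPH regeneration following 10 min room-temperature compound preincubation; ketoconazole positive control.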

The target in experiment [15] is Cytochrome P450 2C9 (Homo sapiens) (UniProt P11712). Put plainly: Cytochrome P450 Family 2 Subfamily C Member 9 (CYP2C9) small molecule antagonists: luciferase reporter qHTS assay (AID 1671198). Further: nearly all actives have a fitted effect of over 50% in size. Further: potency means the concentration at half of the fitted maximal effect. The essentials: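 Enzyme-substrate mix preincubated with compound 10 min at room temperature; reaction started with NADPH regeneration solution, 1 h 37C. Luminescent luciferin product read after 20 min detection reagent.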
Cytochrome P450 2C9 (Homo sapiens), sequence (P11712 whole entry, looked up): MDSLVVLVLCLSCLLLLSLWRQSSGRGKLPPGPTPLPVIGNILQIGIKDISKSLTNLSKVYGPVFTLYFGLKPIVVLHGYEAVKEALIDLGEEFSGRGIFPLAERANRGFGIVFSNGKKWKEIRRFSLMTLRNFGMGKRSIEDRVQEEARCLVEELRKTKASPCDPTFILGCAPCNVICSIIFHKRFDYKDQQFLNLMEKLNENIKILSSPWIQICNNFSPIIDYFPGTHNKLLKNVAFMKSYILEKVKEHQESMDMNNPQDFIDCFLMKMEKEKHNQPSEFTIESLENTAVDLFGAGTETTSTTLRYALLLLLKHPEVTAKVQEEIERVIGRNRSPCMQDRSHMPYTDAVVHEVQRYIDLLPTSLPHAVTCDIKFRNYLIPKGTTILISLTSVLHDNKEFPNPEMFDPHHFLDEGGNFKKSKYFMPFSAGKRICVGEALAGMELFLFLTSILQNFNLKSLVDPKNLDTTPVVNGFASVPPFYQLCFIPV

Experiment [16] deals with Cytochrome P450 1A2 (Homo sapiens) (UniProt P05177). Kind of experiment: Cytochrome P450 Family 1 Subfamily A Member 2 (CYP1A2) small molecule antagonists: luciferase reporter qHTS assay (AID 1671199). Further: nearly all actives have a fitted effect of over 50% in size. Further: potency means the concentration at half of the fitted maximal effect. The procedure, abridged: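 Steps: enzyme-substrate mix dispensed; test compounds and furafylline control pinned in; 10 min room temperature; NADPH regeneration solution added, 1 h; reaction stopped with luciferin detection reagent; luminescence read after 20 min.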
Cytochrome P450 1A2 (Homo sapiens), sequence (P05177 whole entry, looked up): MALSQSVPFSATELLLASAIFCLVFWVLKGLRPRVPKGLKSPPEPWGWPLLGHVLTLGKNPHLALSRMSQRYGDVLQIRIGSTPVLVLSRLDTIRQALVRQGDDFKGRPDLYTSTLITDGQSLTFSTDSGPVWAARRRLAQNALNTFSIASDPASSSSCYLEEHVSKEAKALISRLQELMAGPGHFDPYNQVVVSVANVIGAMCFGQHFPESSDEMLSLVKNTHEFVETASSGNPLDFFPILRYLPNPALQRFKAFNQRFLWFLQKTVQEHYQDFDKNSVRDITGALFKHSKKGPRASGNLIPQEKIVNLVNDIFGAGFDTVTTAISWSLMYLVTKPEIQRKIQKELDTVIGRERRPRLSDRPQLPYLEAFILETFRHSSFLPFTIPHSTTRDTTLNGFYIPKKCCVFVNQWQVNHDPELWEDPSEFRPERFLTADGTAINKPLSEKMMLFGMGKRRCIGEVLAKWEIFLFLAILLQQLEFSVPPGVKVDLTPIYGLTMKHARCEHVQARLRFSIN

Each structure is given as a SMILES string. Several values for one entry are separate records, joined by “and”; a condition that tells them apart may be missing. Identical values can stand only once. Records with an inconclusive call do not appear. Where a structure was tested more than once in an assay, its records may differ in their call. Activity calls are given as the source filed them. Unless noted, the call rests on the fitted dose curve; in most records, active means well fitted curve in the direction sought with a large enough effect in the repeat runs; inconclusive means weak or mixed curves; inactive means no such curve, though single readings can be large; an effect the other way counts as inactive or inconclusive.

The record followed here is PubChem BioAssay (Tox21).

Thyrotropin-releasing hormone receptor (Homo sapiens), sequence (P34981 whole entry, looked up): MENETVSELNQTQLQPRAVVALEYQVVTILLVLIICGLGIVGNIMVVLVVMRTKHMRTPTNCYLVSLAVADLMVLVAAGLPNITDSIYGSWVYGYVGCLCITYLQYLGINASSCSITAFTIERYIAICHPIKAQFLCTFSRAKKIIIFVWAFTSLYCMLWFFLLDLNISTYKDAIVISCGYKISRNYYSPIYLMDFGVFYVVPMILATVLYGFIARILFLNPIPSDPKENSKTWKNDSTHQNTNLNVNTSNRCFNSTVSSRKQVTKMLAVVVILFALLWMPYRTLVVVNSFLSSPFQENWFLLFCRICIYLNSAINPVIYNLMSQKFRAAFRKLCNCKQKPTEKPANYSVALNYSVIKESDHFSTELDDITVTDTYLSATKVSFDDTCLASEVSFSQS
Nuclear receptor subfamily 1 group I member 2 (Homo sapiens), sequence (O75469 whole entry, looked up): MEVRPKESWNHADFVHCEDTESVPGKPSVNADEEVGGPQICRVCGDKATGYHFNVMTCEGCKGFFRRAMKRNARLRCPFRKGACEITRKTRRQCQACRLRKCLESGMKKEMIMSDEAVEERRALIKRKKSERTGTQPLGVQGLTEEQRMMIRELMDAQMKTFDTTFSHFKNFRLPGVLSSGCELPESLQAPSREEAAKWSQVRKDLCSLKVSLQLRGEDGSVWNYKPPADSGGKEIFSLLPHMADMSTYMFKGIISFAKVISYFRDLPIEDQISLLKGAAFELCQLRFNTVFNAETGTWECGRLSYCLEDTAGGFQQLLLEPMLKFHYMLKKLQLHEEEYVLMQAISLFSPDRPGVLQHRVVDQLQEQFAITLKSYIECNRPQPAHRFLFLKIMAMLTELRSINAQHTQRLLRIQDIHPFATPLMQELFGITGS
Cytochrome P450 2C19 (Homo sapiens), sequence (P33261 whole entry, looked up): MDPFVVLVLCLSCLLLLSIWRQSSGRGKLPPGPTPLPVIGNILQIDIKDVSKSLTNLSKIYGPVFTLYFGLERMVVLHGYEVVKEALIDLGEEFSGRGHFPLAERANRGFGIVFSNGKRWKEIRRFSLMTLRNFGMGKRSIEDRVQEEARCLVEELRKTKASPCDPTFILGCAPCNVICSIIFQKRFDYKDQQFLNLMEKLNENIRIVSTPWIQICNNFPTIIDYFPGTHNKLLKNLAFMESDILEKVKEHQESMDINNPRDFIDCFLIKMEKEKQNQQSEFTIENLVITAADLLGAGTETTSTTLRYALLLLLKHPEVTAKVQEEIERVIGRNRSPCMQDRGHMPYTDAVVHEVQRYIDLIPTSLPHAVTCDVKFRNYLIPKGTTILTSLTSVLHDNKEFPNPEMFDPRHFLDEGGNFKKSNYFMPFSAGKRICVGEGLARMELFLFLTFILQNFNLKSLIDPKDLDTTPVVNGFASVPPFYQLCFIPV

As for `COc1ccc(Nc2ccccc2)c(C)c1`, the Potency result in experiment [1], in [2], in experiment [3], in experiment [4], in experiment [7] and in [8] was “inactive” in each case. Besides, the Potency entry in [9], in [11], in experiment [13] and in experiment [15] was “inactive” each time. The compound was called inactive in experiment [5], in [6] and in experiment [10]. Besides, the Potency result in experiment [12] is “inactive and 54.5 µM (active)”; in [14], “inactive and 3.17 µM (active)”; in experiment [16], “inactive and 11.2 µM (active)”.

Take `CC1CCC(C(C)C)C(O)C1` (configuration not stated): the Potency entry in [1], in [2], in experiment [3], in [4], in [7] and in [8] was “inactive” each time. Also, the Potency entry in experiment [9], in experiment [11], in experiment [12], in [13] and in experiment [15] was “inactive” each time. Also, the compound was classed as inactive in experiment [5], in experiment [6] and in experiment [10]. The Potency in experiment [14] was 70.3 µM (active) and inactive.

In the case of `O=[N+]([O-])c1ccc(/C=C/c2ccc([N+](=O)[O-])cc2S(=O)(=O)O)c(S(=O)(=O)O)c1`, the Potency result in experiment [1], in [2], in [3], in [4], in experiment [7] and in experiment [8] was “inactive” each time. For the same compound, the Potency entry in experiment [9], in [12], in experiment [13], in experiment [14] and in [16] was “inactive” in each case. The call in [5], in experiment [6] and in [10] was inactive. In experiment [15], the Potency was 31.7 µM (active) and 39.9 µM (active).

On to `O=C(O)c1ccccc1C(c1ccc(O)cc1)c1ccc(O)cc1`, for which the Potency entry in [1], in [2], in experiment [3], in experiment [4], in experiment [7] and in experiment [8] was “inactive” throughout. For the same compound, the Potency entry in [9], in experiment [11], in [13], in experiment [14] and in experiment [16] was “inactive” throughout. Moreover, the compound was called inactive in [5], in [6] and in experiment [10]. In [12], the Potency is 2.44 µM (active) and inactive.

Regarding `c1ccc2c(c1)ccc1ccccc12`, the Potency result in experiment [1], in experiment [2], in [3], in experiment [4], in [7] and in [8] was “inactive” each time. For the same compound, the Potency entry in experiment [9], in experiment [11], in experiment [12] and in experiment [13] was “inactive” each time. The compound was classed as inactive in [5], in [6] and in [10]. Also, the Potency in experiment [14] was 77.5 µM (active) and 39.9 µM (active); in [16] it was 6.16 µM (active) and 3.99 µM (active).

In the case of `CC(=O)CC(=O)Nc1ccccc1C`, the Potency result in experiment [1], in [2], in experiment [3], in experiment [4], in experiment [7] and in experiment [8] was “inactive” each time. Moreover, the Potency result in [9], in experiment [11], in experiment [12], in experiment [13] and in experiment [14] was “inactive” throughout. In addition, the result in [5], in [6] and in experiment [10] was inactive. In experiment [16], the Potency is 39.9 µM (active).

On to `CCCCCCCCCCCCS`, for which the Potency result in experiment [1], in experiment [2], in experiment [3], in experiment [4], in experiment [7] and in experiment [8] was “inactive” in each case. The Potency result in experiment [9], in experiment [11], in [12], in experiment [13], in experiment [14] and in experiment [15] was “inactive” each time. Further, in [16], the Potency entry was “inactive”. The compound was called inactive in experiment [5], in [6] and in [10].
